From PMC5540273 (PLoS ONE, 2017)

What was measured:
Settings in all cases: concentration: 1 μM, replicates: in singlicate; n = 1
BMX = test system: BMX
BRAF = test system: BRAF
BRK = test system: T1, BRK
T1 construct: gene PTK6

BRSK1 = test system: BRSK1
BRSK2 = test system: BRSK2
BTK = test system: BTK
BUB1 = test system: BUB1
CAMK1B = test system: CAMK1B
CAMK1D = test system: CAMK1D
CAMK1G = test system: CAMK1G
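Also: KINOMEscan kinase panel screen.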

SMILES | %Inh (BMX) [%] | %Inh (BRAF) [%] | %Inh (BRK) [%] | %Inh (BRSK1) [%] | %Inh (BRSK2) [%] | %Inh (BTK) [%] | %Inh (BUB1) [%] | %Inh (CAMK1B) [%] | %Inh (CAMK1D) [%] | %Inh (CAMK1G) [%]
COc1cc(Nc2nccc(-c3c(-c4cccc(NC(=O)c5c(F)cccc5F)c4)nn4ccccc34)n2)cc(OC)c1OC [GSK323521] | 7 | 9 | 57 | 8 | 13 | 1 | 3 | 0 | 21 | 31
Cl.c1ccc(-c2ccc3c(Nc4ccc5[nH]ncc5c4)ccnc3c2)nc1 [GW440137] | 0 | 7 | 20 | 0 | 2 | 0 | 47 | 36 | 18 | 5
COc1cc(Nc2nccc(-c3c(-c4cccc(NC(=O)c5c(F)cccc5F)c4)nn4ncccc34)n2)cc(OC)c1OC [GSK327238] | 91.4 | 96 | 97.6 | 0 | 40 | 94 | 54 | 0 | 13 | 3
Nc1ncnc2c1nc(-c1ccccc1)n2-c1ccccc1 [SKF-97293] | 15 | 6 | 1 | 15 | 27 | 0 | 46 | 6 | 8 | 0
O=C(Nc1ccccc1F)NC1CCN(c2ccnc(Nc3ccc(F)cc3)n2)CC1 [GSK1379800] | 3 | 0 | 0 | 0 | 0 | 0 | 63 | 36 | 5 | 0
COc1cccc(NC(=O)NC2CCN(c3ccnc(Nc4cc(OC)c(OC)c(OC)c4)n3)C2)c1 (stereo not shown) [GSK1379763] | 2 | 5 | 0 | 0 | 0 | 0 | 18 | 35 | 4 | 17
CN(C)Cc1ccc(-c2ccc3c(Nc4ccc(Oc5ccccn5)cc4)ccnc3c2)o1 [GW567148] | 12 | 1 | 95.2 | 0 | 0 | 74 | 0 | 0 | 0 | 0
Oc1cc(Nc2ccnc3cc(I)ccc23)ccc1F [GW552771] | 15 | 79 | 28 | 11 | 0 | 7 | 57 | 37 | 8 | 0
CCn1c(-c2nonc2N)nc2c(C#CC(C)(C)O)ncc(OCCCCN)c21.O=C(O)C(F)(F)F.O=C(O)C(F)(F)F [GSK507274] | 19 | 8 | 27 | 0 | 0 | 0 | 37 | 0 | 40 | 7
Cc1ccc(C(=O)N2CC[C@@H](O)C2)cc1-n1c(C)cc(OCc2ccc(F)cc2F)c(Br)c1=O | 0 | 58 | 20 | 0 | 0 | 0 | 0 | 0 | 17 | 0
